“And” between values parts separate entries of the source, which are not always exact repeats. Equal values may be shown once. Records with an inconclusive call do not appear. Values without a mark were called inactive. The source made the active and inactive calls. Calls follow the shape of the dose curve; as a rule, active = well fitted inhibition curve with a large enough effect; inconclusive = small, poorly fitted or top-dose-only effect; inactive = flat fitted curve, though single readings scatter. Where a SMILES comes first, the peptide text is derived from it. Bridges are numbered along the chain shown (N, C = ends).
What was measured:
HaCat [1] = experiment: Cytotoxic Profiling of Annotated Libraries Using Quantitative High-Throughput Screening (AID 1296008); details: Five cell lines viability, CellTiter-Glo ATP luminescence, 48-72 h; max response: active compounds read low; also: potency is read from the fitted curve at half-maximal effect; as to max response: % is scaled to controls: 0 for no effect and ±100 for the full control effect
Outline: (§1)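 Cytotoxicity was measured as CellTiter-Glo ATP luminescence, read after 10 min at room temperature. Compound treatment of the cells lasted 48 or 72 hr at 37 degrees Celsius in a qHTS format.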

NIH3T3 = experiment: as above; details: Five cell lines viability, CellTiter-Glo ATP luminescence, 48-72 h; max response: active compounds read low
Outline: as §1

KB-3-1 = experiment: as above; details: Five cell lines viability, CellTiter-Glo ATP luminescence, 48-72 h; max response: active compounds read low
Outline: as §1

HACAT [2] = experiment: qHTS assay to identify novel small-molecules to repurpose for Merkel cell carcinoma treatment (AID 1296009); details: MCC and control cell lines, CellTiter-Glo viability, 72 h; at 44.8 µM (top of the series) unless noted
Outline: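 72 hr, 37 degree celsius; NPC 8-pt / MIPE 11-pt dose response; compound pinned in DMSO; CellTiter-Glo, 10 min RT, luminescence; normalized to no-cell and DMSO controls.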
Also: nearly all actives have a fitted effect of over 60% in size.

SMILES: Cc1ccc(C)c(NS(=O)(=O)c2cc(C(=O)Nc3ccccc3-c3ccccc3)ccc2C)c1
- max response (HaCat [1]): -22.2%
- max response (NIH3T3): -13.7%

SMILES: C=CC(=O)Nc1cc(-n2c(=O)ccc3cnc4ccc(-c5ccc(NS(C)(=O)=O)cc5)cc4c32)ccc1C
- max response (HaCat [1]): -9.43%
- max response (NIH3T3): -11.5%

SMILES: COc1ccc(-c2ccccc2)cc1NS(=O)(=O)c1cc(Cl)cc(Cl)c1O
- outcome (HaCat [1]): inactive
- max response (KB-3-1): 4.02%
- outcome (HACAT [2]): inactive [at 17.4 µM]

SMILES: COc1ccccc1N1CCN(CC[C@@](C)(C(=O)C2CCCCC2)c2ccccc2)CC1
- max response (HaCat [1]): -16.7%
- max response (NIH3T3): -6.96%

SMILES: COc1cc(/C=C/C(=O)NCCn2c(C(F)(F)F)cc3ccccc32)cc(OC)c1OC
- max response (HaCat [1]): -29.1%
- max response (NIH3T3): -23.8%

SMILES: COc1ccc(C#Cc2ccc(C(=O)N3CCC[C@@H](CO)C3)cc2)cc1
- max response (HaCat [1]): 1.97%
- max response (NIH3T3): -25.7%

SMILES: O=C(O)c1cccc(/C=C2/C[C@@H]3[C@@H](/C=C/[C@@H](O)C4CCCCC4)[C@H](O)C[C@@H]3O2)c1
- max response (KB-3-1): -0.588%

SMILES: CCCCCCCCCCCCCCCC(=O)OC[C@@H](COP(=O)([O-])OCC[N+](C)(C)C)OC(=O)CCCCCCCCCCCCCCC
- max response (KB-3-1): 1.61%

SMILES: O.O=C([O-])CC([S-])C(=O)[O-].[Au+].[Na+].[Na+] (stereo unspecified)
- max response (KB-3-1): -7.82%

SMILES: Nc1ncnc2c1c(-c1ccc(Oc3ccccc3)cc1)nn2[C@@H]1CCCNC1
- max response (KB-3-1): -20%

SMILES: Cc1ccc(C2(O)CCN(CCCC(=O)c3ccc(F)cc3)CC2)cc1
- max response (KB-3-1): -11.9%

SMILES: O=P(O)(O)C(Sc1ccc(Cl)cc1)P(=O)(O)O
- max response (KB-3-1): 2.09%

SMILES: NCCCC[C@H](NC(=O)[C@@H]1CCCN1C(=O)[C@@H]1CSSC[C@H](NC(=O)CNC(=O)CNC(=O)CN)C(=O)N[C@@H](Cc2ccc(O)cc2)C(=O)N[C@@H](Cc2ccccc2)C(=O)N[C@@H](CCC(N)=O)C(=O)N[C@@H](CC(N)=O)C(=O)N1)C(=O)NCC(N)=O (H-GGGCYFQNCPKG-NH2; disulfide 4-9)
- max response (KB-3-1): -6.41%

SMILES: NCCCC(=O)O
- max response (KB-3-1): 2.75%

SMILES: O=C(O)[C@@H](O)[C@H](O)[C@H](O)[C@@H](O)C(=O)O (tested in a mixture with another compound)
- max response (KB-3-1): -0.35%

SMILES: CCC(c1ccccc1)c1noc(CCN(CC)CC)n1 (stereo unspecified)
- max response (KB-3-1): -6.24%

SMILES: O=[N+]([O-])c1ccc(Oc2ccc(N=C=S)cc2)cc1
- max response (KB-3-1): -16.8%

SMILES: CCCCCCCCCC(=O)O
- max response (KB-3-1): -12.8%

SMILES: O=c1[nH]cnc2[nH]cc(CN3CCCCC3)c12
- max response (KB-3-1): -7.83%

SMILES: CCCCc1cc2c(=O)c(C(=O)OC)c[nH]c2cc1OCc1ccccc1
- max response (KB-3-1): -10.6%

SMILES: CCn1c(=O)c(-c2ccc(-c3cncs3)cc2Cl)cc2cnc(Nc3ccc(N4CCN(C)CC4)cc3)nc21
- Potency (KB-3-1): 10.3 µM (active)

SMILES: CN1CC(O)c2cc(N=NC(N)=O)c(O)cc21 (stereo unspecified)
- max response (KB-3-1): -10.6%

SMILES: CC(=O)O[C@H]1CC[C@@]2(C)C(=CC[C@@H]3[C@@H]2CC[C@]2(C)C(c4cccnc4)=CC[C@@H]32)C1
- max response (KB-3-1): 0.542%

SMILES: CS(=O)(=O)NC(=O)CCC/C=C\C[C@H]1C(=O)C[C@@H](O)[C@@H]1/C=C/[C@H](O)COc1ccccc1
- max response (KB-3-1): -12.3%

SMILES: Cc1cccc(C)c1N(CCCc1cccnc1)C(=O)C(C)N (stereo unspecified)
- max response (KB-3-1): -6.26%

SMILES: c1ccc2c(CCC3CCNCC3)c[nH]c2c1
- max response (KB-3-1): -10.3%

SMILES: NCCCC[C@H](NC(=O)[C@@H]1CCCN1C(=O)[C@@H]1CSSC[C@H](N)C(=O)N[C@@H](Cc2ccccc2)C(=O)N[C@@H](Cc2ccccc2)C(=O)N[C@@H](CCC(N)=O)C(=O)N[C@@H](CC(N)=O)C(=O)N1)C(=O)NCC(N)=O
- max response (KB-3-1): -12.7%

SMILES: C=CS(=O)(=O)O
- max response (KB-3-1): -7.41%

SMILES: CCCCCCCC/C=C\CCCCCCCC(=O)OC[C@@H](O)[C@H]1OC[C@H](O)[C@H]1O
- max response (KB-3-1): -11.7%

SMILES: CC(C)NC(=O)N1CC[C@H](N=C2Nc3cc(F)ccc3N(CC(F)F)c3ccc(Cl)cc32)C1
- max response (KB-3-1): -1.78%

SMILES: O=C(Nc1ccc(/C=C/c2ccc(NC(=O)c3cc(S(=O)(=O)O)c4cccnc4c3O)cc2S(=O)(=O)O)c(S(=O)(=O)O)c1)c1cc(S(=O)(=O)O)c2cccnc2c1O
- max response (KB-3-1): 0.4%

SMILES: O=P(O)(O)OC(CO)CO
- max response (KB-3-1): 1.53%

SMILES: Cc1ccc(-c2ncccn2)c(C(=O)N2C[C@H](COc3ccc(F)cn3)CC[C@H]2C)c1
- max response (KB-3-1): 1.72%

SMILES: CNC[C@@H]1CC[C@@H](N)[C@@H](O[C@H]2[C@H](O)[C@@H](O[C@H]3OC[C@](C)(O)[C@H](NC)[C@H]3O)[C@H](N)C[C@@H]2N)O1
- max response (KB-3-1): -26.6%

SMILES: CCCCCCCCCCCCCCCC(=O)O[C@@H]1CC(C)=C(/C=C/C(C)=C/C=C/C(C)=C/C=C/C=C(C)/C=C/C=C(C)/C=C/C2=C(C)C[C@@H](OC(=O)CCCCCCCCCCCCCCC)CC2(C)C)C(C)(C)C1
- max response (KB-3-1): -27.5%

SMILES: CN(C)Cc1ccccc1
- max response (KB-3-1): -10.5%

SMILES: NC(=O)C[C@@H](N)C(=O)O
- max response (KB-3-1): -17.1%

SMILES: CCC(=O)OCC(=O)[C@@]1(OC(=O)CC)[C@H](C)C[C@H]2[C@@H]3CCC4=CC(=O)C=C[C@]4(C)[C@@]3(F)[C@@H](O)C[C@@]21C
- max response (KB-3-1): -9.03%

SMILES: COc1ccc(CNCC(O)COc2ccc3[nH]c(=O)ccc3c2)cc1OC (stereo unspecified)
- max response (KB-3-1): 2.61%

SMILES: CCC(CN)CC(C)CCNCC(O)CNCC(C)CC(CC)CN (stereo unspecified)
- max response (KB-3-1): -5.63%

SMILES: C/C(=C(/CCO)SSCC1CCCO1)N(C=O)Cc1cnc(C)nc1N (stereo unspecified)
- max response (KB-3-1): -15.4% and -10.3%

SMILES: CCOC(=O)Nc1ccc2c(c1)N(C(=O)CN(C)C)c1ccccc1CC2
- max response (KB-3-1): -13.4%

SMILES: CC(=O)OCC(=O)[C@@]1(O)[C@H](C)C[C@H]2[C@@H]3C[C@H](F)C4=CC(=O)C=C[C@]4(C)[C@H]3[C@@H](O)C[C@@]21C
- max response (KB-3-1): 23.1%

SMILES: CC1(S(=O)(=O)O)CC(=O)c2ccccc2C1=O (stereo unspecified)
- max response (KB-3-1): 5.99%

Source: PubChem BioAssay (NCATS)
